Experiment [1] deals with Cellular tumor antigen p53 (Homo sapiens) (UniProt P04637). In words: Primary qHTS for small molecule compounds that upregulate eGFP-tagged delta133p53alpha (in N-terminal) cells. (AID 2060322). Also: nearly all actives have a fitted effect of over 75% in size. Also: potency is read from the fitted curve at half-maximal effect.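 As to activation: series mostly up to about 56 µM; 0% = DMSO vehicle and 100% = reference activator.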 The following applies: NCI-H358 eGFP-delta133p53alpha fluorescence, 24 h; activation: active compounds read high. Summed up: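 NCI-H358 cells pre-induced 24 h with 10 ng/ml doxycycline to express N-terminal eGFP-delta133p53alpha, then dosed 24 h at 37C without doxycycline; fixed, Hoechst-stained, GFP intensity by laser scanning cytometry, normalized to DMSO (0%) and 57.5 uM 5-azacytidine (100%).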
For orientation: Quantitative high-throughput screening tests each substance at several concentrations.

The target is the same in experiment [2]. In words: Primary qHTS for small molecule compounds that upregulate eGFP-tagged delta133p53alpha (in C-terminal) cells. (AID 2060324). Also: potency is read from the fitted curve at half-maximal effect. A digest of the protocol:
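In this qHTS, GFP-tagged delta133p53alpha levels are measured in fixed NCI-H358 cells after 24 h compound exposure at 37 °C. The cells are pre-induced with 100 ng/ml doxycycline, and signal is normalized to DMSO-treated wells as 0%.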

Experiment [3] deals with Aldehyde dehydrogenase, mitochondrial (Homo sapiens) (UniProt P05091). Kind of experiment: qHTS for Inhibitors of the Aldehyde Dehydrogenase Family (ALDH2) Validation screens (AID 2061302; active = well fitted inhibition curve with a large enough effect; title and protocol of this record describe different tests;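 also: plate controls were DMSO vehicle for no effect and maximal DPI positive control response for full effect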).
The target is the same in experiment [4]. Kind of experiment: qHTS for Inhibitors of the Aldehyde Dehydrogenase Family (ALDH2) Primary screen (AID 2061308).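 Also: plate controls were vehicle for no effect and reference inhibitor for full effect; nearly all actives have a fitted effect of over 55% in size.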
Experiment [5] deals with Retinaldehyde dehydrogenase 3 (Homo sapiens) (UniProt P47895). Kind of experiment: qHTS for Inhibitors of the Aldehyde Dehydrogenase Family (ALDH1A3) Validation screen (AID 2061312). Also: % is scaled to controls: 0 for no effect and ±100 for the full control effect; nearly all actives have a fitted effect of over 45% in size.
Experiment [6] shares this target. In words: qHTS for Inhibitors of the Aldehyde Dehydrogenase Family (ALDH1A3) Primary screen (AID 2061315).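 Also: plate controls were DMSO vehicle for no effect and reference inhibitor for full effect.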
The nature of experiment [7]: BET inhibitor-based combinations targeting novel dependencies in MECOM-rearranged (r) AML: OCI-AML3 cell line (AID 2202232). Also: nearly all actives have a fitted effect of over 35% in size. Also: potency is read from the fitted curve at half-maximal effect. The settings on record: Potency: OCI-AML3 viability. Summed up:
(§1)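 Here, 11-point titrations of each agent were applied to 500 seeded cells and incubated 48 hr; CellTiter-Glo signal, scaled against DMSO and empty wells, was integrated as AUC, then Z-scored within the individual line.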

Experiment [8] in a line: BET inhibitor-based combinations targeting novel dependencies in MECOM-rearranged (r) AML: UCSD-AML1 cell line (AID 2202235). Also: nearly all actives have a fitted effect of over 40% in size. Also: potency is read from the fitted curve at half-maximal effect. A digest of the protocol:
(§2)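 Normalized to DMSO and empty-well controls, the luminescence data from CellTiter-Glo after 48 hr drug exposure were fitted across 11 concentrations. Reported metrics are area under the dose-response curve and its Z-transformed form.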

Experiment [9] in a line: BET inhibitor-based combinations targeting novel dependencies in MECOM-rearranged (r) AML: AML-191 cell line (AID 2202236; also: nearly all actives have a fitted effect of over 35% in size; also: potency is read from the fitted curve at half-maximal effect). Summed up: as §1
The nature of experiment [10]: BET inhibitor-based combinations targeting novel dependencies in MECOM-rearranged (r) AML: AML-194 cell line (AID 2202237; also: nearly all actives have a fitted effect of over 40% in size; also: potency is read from the fitted curve at half-maximal effect). A digest of the protocol: as §1
A short description of experiment [11]: BET inhibitor-based combinations targeting novel dependencies in MECOM-rearranged (r) AML: MV-4-11 cell line (AID 2202233). Also: potency is read from the fitted curve at half-maximal effect; nearly all actives have a fitted effect of over 45% in size. A digest of the protocol: as §2
Experiment [12] in a line: BET inhibitor-based combinations targeting novel dependencies in MECOM-rearranged (r) AML: HNT-34 cell line (AID 2202234). Also: nearly all actives have a fitted effect of over 35% in size. Also: potency is read from the fitted curve at half-maximal effect. Summed up: as §2
A short description of experiment [13]: BET inhibitor-based combinations targeting novel dependencies in MECOM-rearranged (r) AML: SET-2 cell line (AID 2202231). Also: nearly all actives have a fitted effect of over 35% in size. Also: potency is read from the fitted curve at half-maximal effect.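 As to viability: plate controls were DMSO treated cells for no effect and wells without cells for full effect.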 The following applies: SET-2 AML cells viability, CellTiter-Glo luminescence, 48 h; viability: active compounds read low, concentration not given here. Summed up: as §1
Background: In ATP-based viability assays light output follows the ATP content of the culture.

“And” between values parts separate entries of the source, which are not always exact repeats. Identical values can stand only once. Inconclusive results are not listed. A structure can be active in one record and inactive in another. Unmarked numbers belong to inactive results. The source made the active and inactive calls. Unless noted, calls follow the shape of the dose curve; as a rule, active = well fitted curve in the direction sought with a large enough effect; inconclusive = small, poorly fitted or top-dose-only effect, or another doubt; inactive = no such curve, though single readings can be large; an effect the other way counts as inactive or inconclusive.

By viability is commonly meant a read-out of living cells in per cent, often relative to untreated cells.

Sequence of Cellular tumor antigen p53 (Homo sapiens) (P04637 whole entry, looked up): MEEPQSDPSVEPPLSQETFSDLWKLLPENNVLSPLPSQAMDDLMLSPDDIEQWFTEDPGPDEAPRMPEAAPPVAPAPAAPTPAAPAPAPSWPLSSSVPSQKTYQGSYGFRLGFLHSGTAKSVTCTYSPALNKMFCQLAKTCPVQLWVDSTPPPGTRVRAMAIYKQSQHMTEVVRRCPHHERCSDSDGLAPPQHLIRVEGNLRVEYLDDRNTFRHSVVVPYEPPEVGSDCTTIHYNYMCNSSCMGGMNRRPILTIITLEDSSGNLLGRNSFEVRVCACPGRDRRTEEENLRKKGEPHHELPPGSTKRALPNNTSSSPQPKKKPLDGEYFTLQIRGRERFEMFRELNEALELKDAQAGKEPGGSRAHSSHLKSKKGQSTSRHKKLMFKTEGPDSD

Consider `N=C1SC(=Cc2ccc(-c3ccc4c(c3)C(=O)NC4=O)o2)C(=O)N1c1ccc(Br)cc1`, for which the activation in [1] is 54.1%.
Same read-out and setting: next, `CCCN(CCc1cccs1)[C@H]1CCc2c(O)cccc2C1`: 5.08%.
Still for that read-out and setting: next, `CC[C@]12CCCN3CCc4c(n(c5ccccc45)[C@@](O)(C(=O)OC)C1)[C@@H]32`: 5.02%; `NC(=O)Cc1cccc(C(=O)c2ccccc2)c1N`: 9.6%; `CCc1c(C)nc2c(-c3cnn(-c4cc(CO)ccn4)c3)c[nH]n2c1=O`: 5.67%.
On to `O=C(O)c1[nH]n(-c2ccc(S(=O)(=O)O)cc2)c(=O)c1N=Nc1ccc(S(=O)(=O)O)cc1`, for which the activation in [1] was 3.95%.
The same measure, in the same setting: next, `FC(F)(F)C(Cl)Br` (configuration not stated): 8.37%.
With `C1N2CN3CN1CN(C2)C3`, in [1], the Potency is 27.6 µM (active).
Take `CN1CCCN(C(=O)c2cccc(-c3ccc(C=C4C(=O)Nc5ccc(Cl)cc54)o3)c2)CC1`: the activation in [1] is 19.8%.
Take `COC(=O)[C@H]1[C@H]2C[C@@H]3c4[nH]c5cc(OC)ccc5c4CCN3C[C@H]2C[C@@H](OC(=O)c2cc(OC)c(OC)c(OC)c2)[C@@H]1OC`: the Potency in experiment [1] is 27.6 µM (active); in [2], 26.9 µM (active). Further, the activation in experiment [1] was -18%. Moreover, the Potency entry in [3], in [4], in experiment [5] and in [6] was “inactive” throughout.
Turning to `CNCC[C@H](Oc1cccc2ccccc12)c1cccs1`, in [1], the Potency is 17.4 µM (active) and the activation was 8.04%.
As for `C#C[C@]1(O)CC[C@@H]2[C@@H]3CCC4=CC(=O)CC[C@@H]4[C@H]3CC[C@@]21CC`, the activation in [1] is 25.3%.
Still for that read-out and setting: under `O=C1CCCc2c(O)cccc21` stands -14.1%; under `CC(=O)N1C[C@H](O)C[C@H]1C(=O)O`, 14.2%.
As for `Cn1c(=O)c(-c2c(Cl)cccc2Cl)cc2cnc(Nc3cccc(C(=O)O)c3)nc21`, the results for the Potency in [1] and in experiment [7] were 12 µM (active) and 0.235 µM (active), respectively. The activation in [1] was 29.6%. Also, the Potency result in experiment [4], in experiment [5], in experiment [6], in experiment [8], in [9] and in experiment [10] was “inactive” in each case.
Take `Cc1cc(C)c(CNC(=O)c2cc(-c3ccc(CN4CCOCC4)cc3)cc3c2cnn3C2CCCC2)c(=O)[nH]1`: the Potency in [1] was 4.31 µM (active); in [11], 29.5 µM (active). In [1], the activation was 7.64%. In addition, the Potency result in experiment [4] and in experiment [6] was “inactive” in each case.
With `COc1ccc(-c2cc3nccn3c(Nc3ncccc3C(N)=O)n2)cc1OC`, the Potency in [1] was 4.78 µM (active); in experiment [11], 0.372 µM (active); in experiment [8] it was 6.61 µM (active); in experiment [9] it was 8.33 µM (active). Further, the activation in [1] was 14.1%. For the same molecule, the Potency result in experiment [4] and in [6] was “inactive” throughout.
On to `COCCOc1nc(-c2ccc(Cl)c(Cl)c2)n(-c2ccc(NC(=O)CCl)cc2)n1`, for which the Potency in experiment [1] is 15.1 µM (active); in [7] it was 2.09 µM (active); in [11] it was 5.25 µM (active); in experiment [12] it was 0.662 µM (active); in [8], 1.32 µM (active); in experiment [9], 1.05 µM (active). Further, in experiment [10], the Potency was 0.934 µM (active). Further, the activation in [1] was 36.6%. Besides, the Potency entry in [4] and in experiment [5] was “inactive” in each case.
For `CCCCOc1c(C(=O)c2c(F)cc(C)cc2F)cnc2n[nH]cc12`, the Potency is 3.79 µM (active) in [1]; 2.09 µM (active) in experiment [7]; 1.48 µM (active) in experiment [11]; 2.95 µM (active) in [12]; 2.35 µM (active) in experiment [8]; 2.63 µM (active) in experiment [9]. Besides, the activation in experiment [1] is 10.1%. For the same molecule, the Potency entry in experiment [4] and in experiment [6] was “inactive” in each case.
With `Fc1cc(-c2cccc3ncc(-c4cnn(C5CCNCC5)c4)nc23)cc(F)c1CN1CCOCC1`, the Potency is 27.3 µM (active) in experiment [1]; 4.68 µM (active) in experiment [13]; 11.8 µM (active) in [7]; 0.934 µM (active) in experiment [11]; 2.35 µM (active) in experiment [12]; 3.32 µM (active) in experiment [8]. The Potency in experiment [9] was 10.5 µM (active); in [10], 6.61 µM (active). For the same molecule, the activation in [1] was -17.4%. Moreover, the Potency entry in experiment [4] and in experiment [6] was “inactive” each time.
In the case of `CN(C[C@@H]1COCCO1)S(=O)(=O)Nc1ccc2ccc3ncc(-c4cnn(C)c4)cc3c(=O)c2c1`, the Potency in experiment [1] is 8.63 µM (active); in experiment [11], 0.417 µM (active); in experiment [12], 3.32 µM (active); in experiment [9], 6.61 µM (active). In experiment [1], the activation is -1.43%. Further, the Potency result in experiment [4], in [5] and in experiment [6] was “inactive” throughout.
For the molecule `O=C(Nc1cc(C(F)(F)F)cc(C(F)(F)F)c1)c1cc(Cl)ccc1O`, the Potency in [1] is 3.01 µM (active); in experiment [13], 2.35 µM (active); in experiment [7] it was 2.09 µM (active); in [12], 2.35 µM (active); in [8], 1.66 µM (active); in [10], 2.63 µM (active). The activation in experiment [1] was 2.31%. Further, the Potency entry in [4] and in experiment [6] was “inactive” throughout.
As for `Cn1c2ccccc2c2c3c(c4c5ccccc5n(CCC#N)c4c21)CNC3=O`, the Potency in [1] was 16.9 µM (active); in experiment [12] it was 3.32 µM (active); in experiment [8], 8.33 µM (active); in experiment [9], 3.32 µM (active); in experiment [10], 4.68 µM (active). The activation in experiment [1] is -13.5%. Also, the Potency result in experiment [4] and in experiment [6] was “inactive” in each case.
For the molecule `NS(=O)(=O)NCCNc1nonc1C(=Nc1ccc(F)c(Br)c1)NO`, in [1], the Potency was 2.16 µM (active). Moreover, the activation in experiment [1] was -6.33% and -3%. Further, the Potency result in experiment [4], in [6], in [7], in [12], in experiment [8] and in [9] was “inactive” throughout. Also, the Potency result in experiment [10] is “inactive”.
On to `Cc1nc(N)sc1-c1ccnc(Nc2ccc(N3CCOCC3)cc2)n1`, for which the Potency in experiment [1] is 26.9 µM (active); in experiment [7], 11.8 µM (active); in experiment [11], 0.186 µM (active); in [8], 0.833 µM (active); in experiment [9], 7.42 µM (active); in experiment [10], 4.17 µM (active). Further, the activation in experiment [1] is -1.52%. In addition, in [4], the Potency result is “inactive”.
With `Nc1nc(NCCNc2ncc(-n3ccnc3)c(-c3ccc(Cl)cc3Cl)n2)ccc1[N+](=O)[O-]`, the values for the Potency in experiment [1], in [11] and in experiment [12] were 8.49 µM (active), 8.33 µM (active) and 4.17 µM (active), respectively. Besides, the activation in [1] is -14%. Moreover, the Potency entry in [4], in experiment [6] and in [10] was “inactive” throughout. In addition, the viability in [13] is 116%.

(Values after PubChem BioAssay (NCATS).)
